Experimental data published in PubChem BioAssay (NCATS).
Inconclusive results are not listed. Where a call stands in place of a potency, no number is given. Values without a mark were called inactive. Activity calls are given as the source filed them. The call rests on the fitted dose curve; in most records, active means well fitted curve in the direction sought with a large enough effect; inconclusive means small, poorly fitted or top-dose-only effect, or another doubt; inactive means no such curve, though single readings can be large; an effect the other way counts as inactive or inconclusive.

How the values were obtained:
[1] = target: ATP-dependent 6-phosphofructokinase (Trypanosoma brucei brucei) (UniProt O15648); test: qHTS Assay to Find Inhibitors of T. brucei phosphofructokinase: hit validation (AID 492961);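 further: luminescence reports ADP formed as PFK phosphorylates fructose-6-phosphate with ATP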
ATP-dependent 6-phosphofructokinase (Trypanosoma brucei brucei), sequence (O15648 whole entry, looked up): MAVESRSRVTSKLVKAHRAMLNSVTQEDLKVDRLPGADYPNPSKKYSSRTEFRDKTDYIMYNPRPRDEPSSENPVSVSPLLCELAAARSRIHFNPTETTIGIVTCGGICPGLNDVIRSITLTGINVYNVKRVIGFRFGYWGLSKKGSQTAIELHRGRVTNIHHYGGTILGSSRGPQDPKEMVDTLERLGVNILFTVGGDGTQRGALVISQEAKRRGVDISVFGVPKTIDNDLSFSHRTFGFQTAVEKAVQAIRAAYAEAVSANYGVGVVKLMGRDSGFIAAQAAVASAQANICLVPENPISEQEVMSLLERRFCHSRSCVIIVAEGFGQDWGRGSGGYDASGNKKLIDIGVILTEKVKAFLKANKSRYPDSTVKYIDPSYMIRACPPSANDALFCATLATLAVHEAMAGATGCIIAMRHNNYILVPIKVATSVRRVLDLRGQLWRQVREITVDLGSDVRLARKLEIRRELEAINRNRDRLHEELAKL
Outline: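 PFK 1.25 nM, F6P 0.5 mM, ATP 0.1 mM, MgCl2 5 mM, 0.1 M TEA pH 8.0, Tween20 0.01%, BSA 0.1%; 45 min RT. ADP-Glo two-step detection, luminescence. qHTS titration; curve fitting with curve-class categorization.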

[2] = qHTS profiling for inhibitors of Plasmodium falciparum proliferation (AID 504749); further: potency means the concentration at half of the fitted maximal effect; on all read-outs here: nearly all actives have a fitted effect of over 60% in size; conditions: P. falciparum in erythrocytes, SYBR Green DNA, 72 h; for activity, negative = inhibition: at 28.7 µM (top of the series)
Outline: (§1)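 P. falciparum-infected erythrocytes (0.3% parasitemia, 2.5% hematocrit final) were exposed to compounds for 72 h at 37 C in 5% CO2, then lysed with SYBR Green buffer overnight at room temperature; parasite DNA fluorescence was normalized to artemisinin and DMSO controls.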

3D7 = test: as above; conditions: P. falciparum in erythrocytes, SYBR Green DNA, 72 h; series mostly up to 28.7 µM
Outline: as §1

AA1029 = test: as above; conditions: P. falciparum in erythrocytes, SYBR Green DNA, 72 h; series mostly up to 28.7 µM
Outline: as §1

AS120 = test: as above; conditions: P. falciparum in erythrocytes, SYBR Green DNA, 72 h; series mostly up to 28.7 µM
Outline: as §1

ATS189 = test: as above; conditions: P. falciparum in erythrocytes, SYBR Green DNA, 72 h; series mostly up to 28.7 µM
Outline: as §1

CP185 = test: as above; conditions: P. falciparum in erythrocytes, SYBR Green DNA, 72 h; series mostly up to 28.7 µM
Outline: as §1

CP191 = test: as above; conditions: P. falciparum in erythrocytes, SYBR Green DNA, 72 h; series mostly up to 28.7 µM
Outline: as §1

CP194 = test: as above; conditions: P. falciparum in erythrocytes, SYBR Green DNA, 72 h; series mostly up to 28.7 µM
Outline: as §1

CP217 = test: as above; conditions: P. falciparum in erythrocytes, SYBR Green DNA, 72 h; series mostly up to 28.7 µM
Outline: as §1

CP237 = test: as above; conditions: P. falciparum in erythrocytes, SYBR Green DNA, 72 h; series mostly up to 28.7 µM
Outline: as §1

CP238 = test: as above; conditions: P. falciparum in erythrocytes, SYBR Green DNA, 72 h; series mostly up to 28.7 µM
Outline: as §1

CP252 = test: as above; conditions: P. falciparum in erythrocytes, SYBR Green DNA, 72 h; series mostly up to 28.7 µM
Outline: as §1

CP265 = test: as above; conditions: P. falciparum in erythrocytes, SYBR Green DNA, 72 h; series mostly up to 28.7 µM
Outline: as §1

CP286 = test: as above; conditions: P. falciparum in erythrocytes, SYBR Green DNA, 72 h; series mostly up to 28.7 µM
Outline: as §1

DFO2036 = test: as above; conditions: P. falciparum in erythrocytes, SYBR Green DNA, 72 h; series mostly up to 28.7 µM
Outline: as §1

Dd2 = test: as above; conditions: P. falciparum in erythrocytes, SYBR Green DNA, 72 h; series mostly up to 28.7 µM
Outline: as §1

N140 = test: as above; conditions: P. falciparum in erythrocytes, SYBR Green DNA, 72 h; series mostly up to 28.7 µM
Outline: as §1

P94_40 = test: as above; conditions: P. falciparum in erythrocytes, SYBR Green DNA, 72 h; series mostly up to 28.7 µM
Outline: as §1

DIV30 = test: as above; conditions: P. falciparum in erythrocytes, SYBR Green DNA, 72 h; series mostly up to 28.7 µM
Outline: as §1

Q: For `CC1(Cn2ccnn2)[C@H](C(=O)O)N2C(=O)C[C@H]2S1(=O)=O` (some centres undefined), which Potency [1] is on record?
A: inactive

Q: And the activity, negative = inhibition ([2]; parasite line A)?
A: 4.59%

Q: What about the activity, negative = inhibition ([2]; parasite line B) of the same molecule?
A: 0.438%

Q: And the Potency (3D7)?
A: inactive

Q: What about the Potency (AA1029) of the same molecule?
A: inactive

Q: And the Potency (AS120)?
A: inactive

Q: What about the Potency (ATS189) of the same molecule?
A: inactive

Q: And the Potency (CP185)?
A: inactive

Q: What about the Potency (CP191) of the same molecule?
A: inactive

Q: And the Potency (CP194)?
A: inactive

Q: What about the Potency (CP217) of the same molecule?
A: inactive

Q: What about the Potency (CP237) of the same molecule?
A: inactive

Q: What about the Potency (CP238) of the same molecule?
A: inactive

Q: What about the Potency (CP252) of the same molecule?
A: inactive

Q: What about the Potency (CP265) of the same molecule?
A: inactive

Q: And the Potency (CP286)?
A: inactive

Q: And the Potency (DFO2036)?
A: inactive

Q: And the Potency (Dd2)?
A: inactive

Q: What about the Potency (N140) of the same molecule?
A: inactive

Q: And the Potency (P94_40)?
A: inactive

Q: Which results are given for `C[C@H]1[C@@H](OC(=O)CCC(=O)O)OC2OC3(C)CC[C@H]4[C@H](C)CC[C@@H]1[C@@]24OO3` (some centres undefined)?
A: Potency [1]: inactive; Potency ([2]; parasite line A): 4 nM (active); Potency ([2]; parasite line B): 3.5 nM (active); Potency (3D7): 5 nM (active); Potency (AA1029): 6.3 nM (active); Potency (AS120): 5 nM (active); Potency (ATS189): 2.8 nM (active); Potency (CP185): 5 nM (active); Potency (CP191): 4.5 nM (active); Potency (CP194): 6 nM (active); Potency (CP217): 7.1 nM (active); Potency (CP237): 6.3 nM (active); Potency (CP238): 4.5 nM (active); Potency (CP252): 5 nM (active); Potency (CP265): 2.5 nM (active); Potency (CP286): 10 nM (active); Potency (DFO2036): 3.5 nM (active); Potency (DIV30): 4.3 nM (active); Potency (Dd2): 4.5 nM (active); Potency (N140): 3.2 nM (active); Potency (P94_40): 2.2 nM (active)

Q: Which Potency [1] does the source give for `CN[C@H](C)CCC=C(C)C` here?
A: inactive

Q: And the Potency ([2]; parasite line A)?
A: 355 nM (active)

Q: What about the Potency ([2]; parasite line B) of the same molecule?
A: 141 nM (active)

Q: What about the Potency (3D7) of the same molecule?
A: 316 nM (active)

Q: And the Potency (AA1029)?
A: 199 nM (active)

Q: And the Potency (AS120)?
A: 224 nM (active)

Q: What about the Potency (ATS189) of the same molecule?
A: 282 nM (active)

Q: And the Potency (CP185)?
A: 708 nM (active)

Q: And the Potency (CP191)?
A: 708 nM (active)

Q: What about the Potency (CP194) of the same molecule?
A: 675 nM (active)

Q: And the Potency (CP217)?
A: 355 nM (active)

Q: And the Potency (CP237)?
A: 199 nM (active)

Q: What about the Potency (CP238) of the same molecule?
A: 355 nM (active)

Q: And the Potency (CP252)?
A: 355 nM (active)

Q: What about the Potency (CP265) of the same molecule?
A: 398 nM (active)

Q: And the Potency (CP286)?
A: 398 nM (active)

Q: What about the Potency (DFO2036) of the same molecule?
A: 398 nM (active)

Q: What about the Potency (DIV30) of the same molecule?
A: 135 nM (active)

Q: And the Potency (Dd2)?
A: 79.4 nM (active)

Q: What about the Potency (N140) of the same molecule?
A: 112 nM (active)

Q: What about the Potency (P94_40) of the same molecule?
A: 178 nM (active)

Q: For `Cc1onc(-c2c(F)cccc2Cl)c1C(=O)NC1C(=O)N2C1SC(C)(C)C2C(=O)O` (centres undefined), which Potency [1] is on record?
A: inactive

Q: What about the activity, negative = inhibition ([2]; parasite line A) of the same molecule?
A: 3.14%

Q: And the activity, negative = inhibition ([2]; parasite line B)?
A: -4.31%

Q: And the Potency (3D7)?
A: inactive

Q: What about the Potency (AA1029) of the same molecule?
A: inactive

Q: What about the Potency (AS120) of the same molecule?
A: inactive

Q: What about the Potency (ATS189) of the same molecule?
A: inactive

Q: And the Potency (CP185)?
A: inactive

Q: What about the Potency (CP191) of the same molecule?
A: inactive

Q: What about the Potency (CP194) of the same molecule?
A: inactive

Q: What about the Potency (CP217) of the same molecule?
A: inactive

Q: What about the Potency (CP237) of the same molecule?
A: inactive

Q: And the Potency (CP238)?
A: inactive

Q: What about the Potency (CP252) of the same molecule?
A: inactive

Q: And the Potency (CP265)?
A: inactive

Q: And the Potency (CP286)?
A: inactive

Q: And the Potency (DFO2036)?
A: inactive

Q: What about the Potency (DIV30) of the same molecule?
A: inactive

Q: And the Potency (Dd2)?
A: inactive

Q: And the Potency (N140)?
A: inactive

Q: And the Potency (P94_40)?
A: inactive

Q: For `NC(=O)NC(CCC(=O)O)C(=O)O` (centres undefined), which Potency [1] is on record?
A: inactive

Q: What about the activity, negative = inhibition ([2]; parasite line A) of the same molecule?
A: -0.405%

Q: And the activity, negative = inhibition ([2]; parasite line B)?
A: 3.49%

Q: And the Potency (3D7)?
A: inactive

Q: What about the Potency (AA1029) of the same molecule?
A: inactive

Q: And the Potency (AS120)?
A: inactive

Q: What about the Potency (ATS189) of the same molecule?
A: inactive

Q: What about the Potency (CP185) of the same molecule?
A: inactive

Q: What about the Potency (CP191) of the same molecule?
A: inactive

Q: What about the Potency (CP194) of the same molecule?
A: inactive

Q: What about the Potency (CP217) of the same molecule?
A: inactive

Q: And the Potency (CP237)?
A: inactive

Q: And the Potency (CP238)?
A: inactive

Q: What about the Potency (CP252) of the same molecule?
A: inactive

Q: What about the Potency (CP265) of the same molecule?
A: inactive

Q: And the Potency (CP286)?
A: inactive

Q: And the Potency (DFO2036)?
A: inactive

Q: And the Potency (DIV30)?
A: inactive

Q: What about the Potency (Dd2) of the same molecule?
A: inactive

Q: What about the Potency (N140) of the same molecule?
A: inactive

Q: What about the Potency (P94_40) of the same molecule?
A: inactive
